Active and inactive are the calls of the source.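 How the source made its calls, unless noted: active means compound raises GLP1 secretion from the human gut endocrine cells, with no numeric limit stated; inactive means the rest.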
What was measured:
[1] = hESC survival regulators, cell-based (AID 493140; call rule not given here;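 further: cells exposed to compounds for four days before counting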); details: human embryonic stem cell survival screen; stronger effect = higher value
[2] = liver-stage malaria parasite growth inhibition, primary screen, cell-based, HepG2, luciferase luminescence, HepG2 viability (AID 624349; in the data active means parasite load remaining mostly below about 12%, no sharp cut-off; inactive means mostly above about 10%;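 further: 100% = mean of DMSO negative control wells on the same plate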); details: P. berghei liver stage in HepG2, luciferase luminescence, concentration not given here; parasite load remaining: stronger effect = lower value; viability: measured here: HepG2 viability without parasites
[3] = stimulators of nuclear beta-catenin in C2C12, primary screen, imaging, WNT3A-conditioned medium, mouse C2C12, NPC library (AID 1117326; in the data active means nuclear beta-catenin stimulation mostly above about 4.2%, no sharp cut-off; inactive means mostly below about 10%); details: stronger effect = higher value
[4] = stimulators of insulin release from INS-1E, primary screen, cell-based, 5 mM glucose, NPC library (AID 1117329;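 active means compound raises insulin release from rat beta cells at 5 mM glucose, no numeric limit stated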); details: rat INS-1E insulin secretion, at 10 µM, stronger effect = higher value
[5] = growth inhibition of GSK3B-pretreated HCT116 cells – cell-based, CellTiter-Glo, 0.2 to 20 µM (AID 1117336;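 active means compounds lowering colon cancer cell viability after pretreatment blocking the GSK3B kinase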); details: HCT116 viability after GSK3B inhibitor, at 20 µM, stronger effect = higher value
[6] = inhibition of endothelial tube formation, primary screen, imaging, VEGF stimulated, CD31 staining, tube area, NPC library (AID 1117340;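 active means compound that reduces growth-factor-driven endothelial tube area in a mixed cell culture, no cutoff stated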); details: VEGF-stimulated ADSC/ECFC co-culture, at 10 µM, stronger effect = higher value
[7] = glucagon-like peptide 1 release enhancers, primary assay, NCI-H716 cell line, NPC library (AID 1117341); details: NCI-H716 cells, at 10 µM, stronger effect = higher value
[8] = HCT116 colon cancer cell growth inhibition, primary screen, CellTiter-Glo luminescence, NPC library (AID 1117342;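 active means compounds that lower survival of HCT116 colon cancer cells in the luminescence readout, no numeric limit stated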); details: at 20 µM (top of the series)
[9] = CellTiter-Glo luminescent readout of SW480 viability loss, NPC library primary (AID 1117343;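 active means compounds that lower viability of the colon cancer cells in the luminescence readout, with no numeric limit stated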); details: CellTiter-Glo luminescence; at 20 µM (top of the series) unless noted
[10] = decreased DLD-1 cellular survival, CellTiter-Glo luminescent readout, NPC compound collection, primary HTS (AID 1117346;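 active means compounds that lower survival of DLD-1 colon cancer cells in the luminescence readout, no cutoff given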); details: DLD-1 viability, CellTiter-Glo luminescence; at 20 µM (top of the series)
[11] = differential killing of epithelial or mesenchymal cells, primary screen, imaging, PC-3E GFP, TEM4-18 mCherry, co-culture (AID 1345086;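 active means compounds killing one labelled cell type while sparing the other, by normalised counts and ratio limits, not self-fluorescent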;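 on all read-outs here: cells exposed to compound for 72 h before imaging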;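 on red/green cell ratio (normalised): normalised mesenchymal count divided by normalised epithelial count so high means epithelial killing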); details: imaging cell counts, at 1 µM; for red/green cell ratio (normalised): actives lie on both sides, counts scaled to control wells, 1 = unselective
[12] = sensitizers of A549 cells to miR-34 induction, primary screen, imaging, A549 dox-inducible miR-34, nuclei and caspase counts (AID 1347080;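 active means compounds whose cell count with miR-34 switched on is under 0.7 times the count with it off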); details: A549 miR-34 inducible, Hoechst nuclei count, 48 h
[13] = survival rescue of mitochondrial mutant cells in low glucose, primary screen, MELAS cybrids, Rieske KO mouse fibroblasts, CellTiter-Glo (AID 1508586;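 active means mean z-score across replicates of 1.96 or higher in either the MELAS or the Rieske mutant cell line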;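 further: z relative to plate mean and SD of compound and empty wells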)
[14] = target: NAD(+) hydrolase SARM1 (Homo sapiens) (UniProt Q6SZW1); assay: SARM1 TIR NADase inhibitors, cell lysate, NAD-Glo luminescence (AID 1508614;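 active means compound whose remaining NAD level is above about 45 nM, limit read from the data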); details: SAM-TIR HEK293T lysate NADase, at 1 µM, stronger effect = higher value
[15] = measured here: epithelial PC-3E GFP cell survival
[16] = measured here: mesenchymal TEM4-18 mCherry cell survival
[17] = stronger effect = lower value, cell number ratio, induced over uninduced
[18] = measured here: relative caspase fold change +Dox/-Dox
[19] = measured here: total cells with miR-34 induction, stronger effect = lower value
[20] = measured here: total cells without miR-34 induction
[21] = MELAS cybrid survival, CellTiter-Glo 48 h, stronger effect = higher value
[22] = Rieske KO mouse fibroblast survival, CellTiter-Glo 72 h

NAD(+) hydrolase SARM1 (Homo sapiens), sequence (Q6SZW1 whole entry, looked up): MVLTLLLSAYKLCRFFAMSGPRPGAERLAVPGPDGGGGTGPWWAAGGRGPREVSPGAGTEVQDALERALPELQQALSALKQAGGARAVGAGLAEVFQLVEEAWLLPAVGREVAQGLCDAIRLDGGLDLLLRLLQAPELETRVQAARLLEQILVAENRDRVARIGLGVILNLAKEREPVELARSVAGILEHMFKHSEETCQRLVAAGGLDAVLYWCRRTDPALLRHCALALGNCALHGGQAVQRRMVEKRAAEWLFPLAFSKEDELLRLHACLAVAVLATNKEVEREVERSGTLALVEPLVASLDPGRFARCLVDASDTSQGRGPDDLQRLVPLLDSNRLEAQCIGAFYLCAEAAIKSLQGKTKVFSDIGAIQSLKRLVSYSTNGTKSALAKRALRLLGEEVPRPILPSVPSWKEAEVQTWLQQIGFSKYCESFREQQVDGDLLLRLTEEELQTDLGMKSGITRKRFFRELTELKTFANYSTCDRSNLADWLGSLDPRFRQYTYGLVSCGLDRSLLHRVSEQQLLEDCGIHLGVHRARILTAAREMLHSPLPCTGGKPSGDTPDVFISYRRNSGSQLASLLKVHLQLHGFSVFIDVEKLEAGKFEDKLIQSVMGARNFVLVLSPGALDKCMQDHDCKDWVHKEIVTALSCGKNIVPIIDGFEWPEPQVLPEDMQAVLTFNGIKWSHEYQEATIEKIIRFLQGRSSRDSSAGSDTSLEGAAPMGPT

CCCNC(C)(C)COC(=O)c1ccccc1
survival [1]: 15.2 (inactive)
parasite load remaining [2]: 69.3% (inactive)
viability [2]: 69.4%
nuclear beta-catenin stimulation ([3]; at 10 µM): 0.1% (inactive)
nuclear beta-catenin stimulation ([3]; stimulation, at 2 µM): 0.2%
insulin secretion stimulation [4]: 4.2% (inactive)
viability decrease [5]: 0.2% (inactive)
tube area decrease [6]: 6.5% (inactive)
GLP1 secretion stimulation [7]: 4% (inactive)
inhibition of viability [8]: -3.5% (inactive)
viability decrease (inhibition) [9]: 42.3% (inactive)
viability decrease (inhibition) [10]: 25.6% (inactive)
red/green cell ratio (normalised) [11]: 1.13 (inactive)
normalised cell number [11, 15]: 1.15
normalised cell number [11, 16]: 1.29
fold change [12, 17]: 0.976 (inactive)
fold change [12, 18]: 0.64
cell count [12, 19]: 9410
cell count [12, 20]: 9640
z-score [13, 21]: -0.122 (inactive)
z-score [13, 22]: -0.0308
remaining NAD [14]: 10 nM (inactive)

CCCCCCCCCCCCCCCC[N+](C)(C)CCN(Cc1ccc(OC)cc1)c1ncccn1
survival [1]: 0.417 (inactive)
parasite load remaining [2]: 24.3% (inactive)
viability [2]: 77.4%
nuclear beta-catenin stimulation ([3]; at 10 µM): -5.4% (inactive)
nuclear beta-catenin stimulation ([3]; stimulation, at 2 µM): 0%
insulin secretion stimulation [4]: 2.9% (inactive)
viability decrease [5]: 100% (active)
tube area decrease [6]: 110% (active)
GLP1 secretion stimulation [7]: 79.6% (active)
inhibition of viability [8]: 101% (active)
viability decrease (inhibition) [9]: 120% (active)
viability decrease (inhibition) [10]: 103% (active)
red/green cell ratio (normalised) [11]: 0.95 (inactive)
normalised cell number [11, 15]: 1.06
normalised cell number [11, 16]: 1
fold change [12, 17]: 0.797 (inactive)
fold change [12, 18]: 1.23
cell count [12, 19]: 4700
cell count [12, 20]: 5900
z-score [13, 21]: -2.42 (inactive)
z-score [13, 22]: 1.31
remaining NAD [14]: 10 nM (inactive)

COc1cc(/C=C/C(N)=O)cc(OC)c1OC
nuclear beta-catenin stimulation ([3]; at 10 µM): 1.1% (inactive)
nuclear beta-catenin stimulation ([3]; stimulation, at 2 µM): 0.6%
insulin secretion stimulation [4]: 0.8% (inactive)
viability decrease [5]: -4.6% (inactive)
tube area decrease [6]: 11.9% (inactive)
GLP1 secretion stimulation [7]: 0.1% (inactive)
inhibition of viability [8]: -6% (inactive)
viability decrease (inhibition) [9]: 6.6% (inactive)
viability decrease (inhibition) [10]: 4.6% (inactive)
red/green cell ratio (normalised) [11]: 0.8 (inactive)
normalised cell number [11, 15]: 1.28
normalised cell number [11, 16]: 1.03
fold change [12, 17]: 0.933 (inactive)
fold change [12, 18]: 0.864
cell count [12, 19]: 8570
cell count [12, 20]: 9180
remaining NAD [14]: 10 nM (inactive)

CC1(O)CCC(C(C)(C)O)CC1 (stereo not given)
nuclear beta-catenin stimulation ([3]; at 10 µM): -0.3% (inactive)
nuclear beta-catenin stimulation ([3]; stimulation, at 2 µM): 1.1%
insulin secretion stimulation [4]: 1.4% (inactive)
viability decrease [5]: -1.3% (inactive)
tube area decrease [6]: 2.4% (inactive)
GLP1 secretion stimulation [7]: -5.3% (inactive)
inhibition of viability [8]: 1.1% (inactive)
viability decrease (inhibition) [9]: 5.7% (inactive)
viability decrease (inhibition) [10]: -8.9% (inactive)
red/green cell ratio (normalised) [11]: 1.09 (inactive)
normalised cell number [11, 15]: 0.89
normalised cell number [11, 16]: 0.97
fold change [12, 17]: 0.976 (inactive)
fold change [12, 18]: 0.869
cell count [12, 19]: 8640
cell count [12, 20]: 8850
remaining NAD [14]: 10 nM (inactive)

CCCOc1cc(N)ccc1C(=O)OCCN(CC)CC
survival [1]: 9.5 (inactive)
parasite load remaining [2]: 77.2% (inactive)
viability [2]: 75.5%
nuclear beta-catenin stimulation ([3]; at 10 µM): 0% (inactive)
nuclear beta-catenin stimulation ([3]; stimulation, at 2 µM): 0.6%
insulin secretion stimulation [4]: 4.5% (inactive)
viability decrease [5]: -4.1% (inactive)
tube area decrease [6]: -15.3% (inactive)
GLP1 secretion stimulation [7]: -1.7% (inactive)
inhibition of viability [8]: -3.9% (inactive)
viability decrease (inhibition) [9]: 4% (inactive)
viability decrease (inhibition) [10]: -9.1% (inactive)
red/green cell ratio (normalised) [11]: 1 (inactive)
normalised cell number [11, 15]: 1.21
normalised cell number [11, 16]: 1.21
fold change [12, 17]: 0.973 (inactive)
fold change [12, 18]: 0.697
cell count [12, 19]: 9580
cell count [12, 20]: 9850
z-score [13, 21]: -0.734 (inactive)
z-score [13, 22]: -0.617
remaining NAD [14]: 10 nM (inactive)
